From publication PMC4336329 (PLoS ONE, 2015) come the findings set out here.

Out of some 310,000 compounds screened, about 14,000 (4.5%) showed an effect of 50% or more. Effects have a minus sign here. Many of the other results were omitted from the sample, so strong results are more common in it than they were.
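Note: peak tail current of the secondary pulse compared with the same well before compound.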

human ether-à-go-go-related gene (hERG) potassium channel, sequence (Q12809 whole entry, looked up): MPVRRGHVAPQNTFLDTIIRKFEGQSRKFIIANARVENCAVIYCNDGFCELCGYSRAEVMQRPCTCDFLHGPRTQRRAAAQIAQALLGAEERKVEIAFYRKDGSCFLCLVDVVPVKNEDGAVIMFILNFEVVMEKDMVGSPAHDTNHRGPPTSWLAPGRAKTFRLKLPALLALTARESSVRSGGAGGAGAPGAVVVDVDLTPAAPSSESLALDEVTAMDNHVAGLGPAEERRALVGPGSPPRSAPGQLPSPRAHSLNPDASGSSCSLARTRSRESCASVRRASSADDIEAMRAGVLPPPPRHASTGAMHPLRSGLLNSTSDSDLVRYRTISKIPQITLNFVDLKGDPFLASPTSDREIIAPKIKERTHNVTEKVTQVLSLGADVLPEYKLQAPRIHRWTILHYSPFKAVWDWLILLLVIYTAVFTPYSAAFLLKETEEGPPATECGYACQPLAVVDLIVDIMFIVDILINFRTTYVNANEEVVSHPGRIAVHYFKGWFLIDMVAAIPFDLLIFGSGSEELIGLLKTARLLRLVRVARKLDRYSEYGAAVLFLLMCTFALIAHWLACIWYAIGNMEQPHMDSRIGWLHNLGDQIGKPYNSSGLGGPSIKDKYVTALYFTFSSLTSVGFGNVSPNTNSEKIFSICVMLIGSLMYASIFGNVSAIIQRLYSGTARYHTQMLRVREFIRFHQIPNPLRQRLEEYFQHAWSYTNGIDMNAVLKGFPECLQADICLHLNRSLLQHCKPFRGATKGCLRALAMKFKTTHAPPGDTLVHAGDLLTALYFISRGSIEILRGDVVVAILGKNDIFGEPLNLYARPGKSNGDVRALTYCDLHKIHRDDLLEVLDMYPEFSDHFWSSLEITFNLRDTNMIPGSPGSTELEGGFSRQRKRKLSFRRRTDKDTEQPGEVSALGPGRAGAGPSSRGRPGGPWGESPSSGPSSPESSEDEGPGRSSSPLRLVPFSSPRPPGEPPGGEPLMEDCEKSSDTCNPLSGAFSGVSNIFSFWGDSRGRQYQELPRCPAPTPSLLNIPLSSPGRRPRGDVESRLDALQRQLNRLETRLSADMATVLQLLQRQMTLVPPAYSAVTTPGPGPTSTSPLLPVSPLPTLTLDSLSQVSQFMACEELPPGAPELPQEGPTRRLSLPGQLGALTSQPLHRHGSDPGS

This experiment has as its target human ether-à-go-go-related gene (hERG) potassium channel (human, UniProt Q12809). In words: primary screen, population patch clamp on CHO cells stably expressing hERG; higher = less effect of the substance.
Turning to `Cc1cccc(OCCCN2CCCCCC2)c1`, the “hERG current change (%, negative = inhibition) at 10uM” value was -28.2%.

For the compound `Cn1c(O)c(C(=Nc2ccccc2)SCc2ccccc2Cl)c(=O)n(C)c1=O`, the “hERG current change (%, negative = inhibition) at 10uM” value is 21.5%.

In the case of `CCCC(c1nnnn1C1CCCCC1)N1CCN(C2CCCC2)CC1.Cl` (stereo not drawn), the “hERG current change (%, negative = inhibition) at 10uM” value is -46.4%.

For the compound `O=C(C(=O)N1CCN(C(=O)c2ccco2)CC1)c1c[nH]c2ccccc12`, the “hERG current change (%, negative = inhibition) at 10uM” value is given as -2.67%.

Consider `CCC1CCCCN1S(=O)(=O)c1ccc2[nH]c(=O)ccc2c1` (stereo not drawn), for which the “hERG current change (%, negative = inhibition) at 10uM” value is on record as -60.1%.

On to `CCCN1C(=O)c2cc(C(=O)Nc3ccccc3CC)ccc2C1O` (stereo not drawn), for which the “hERG current change (%, negative = inhibition) at 10uM” value is given as 2.3%.

For `CCN(CC)CCn1c2c(c(SCC(=O)Nc3nc(C)cs3)nc1=O)CCCC2`, the “hERG current change (%, negative = inhibition) at 10uM” value is given as -70.1%.

On to `O=C(NCC1CCCO1)c1ccc(Cl)c(S(=O)(=O)N2CCOCC2)c1` (stereo not drawn), for which the “hERG current change (%, negative = inhibition) at 10uM” value is reported as 12.7%.

For `CCOC(=O)c1c(C)nn(-c2ccc(NC(=O)c3cccs3)cc2)c1C`, the “hERG current change (%, negative = inhibition) at 10uM” value stood at 16.8%.

`CCc1cc(=O)oc2cc(C)cc(OCc3nn[nH]n3)c12`: the “hERG current change (%, negative = inhibition) at 10uM” value turned out to be -5.99%.

With `CCN1CCN(C(=O)C2CCN(C(=O)c3cc4sccc4n3CC)CC2)CC1`, the “hERG current change (%, negative = inhibition) at 10uM” value is -2.39%.

Turning to `OCC[C@H]1C[C@H](O)[C@@H](O)[C@@]2(CCc3ccccc3CO2)O1`, the “hERG current change (%, negative = inhibition) at 10uM” value is 7.83%.

With `CCC1CCCCN1c1nc(-c2ccncc2)nc2ccccc12` (stereo not drawn), the “hERG current change (%, negative = inhibition) at 10uM” value came to -42.5%.

Turning to `COCCCNCC(O)COc1ccccc1F` (stereo not drawn), the “hERG current change (%, negative = inhibition) at 10uM” value is reported as 5.58%.

In the case of `Cc1cc(C)nc(SCCCNCc2ccc(Br)cc2)n1.Cl`, the “hERG current change (%, negative = inhibition) at 10uM” value is on record as -36.1%.

For the compound `COc1ccc(N=CC2=C(Nc3ccc(OC)cc3)c3c(C)nn(-c4ccccn4)c3CC2)cc1`, the “hERG current change (%, negative = inhibition) at 10uM” value came out at -16.4%.

With `CSc1ccc(/C=C(/NC(=O)c2ccccc2)C(=O)NCCN2CCOCC2)cc1`, the “hERG current change (%, negative = inhibition) at 10uM” value was found to be -44.8%.

Take `CN(Cc1cnccn1)Cc1cn(Cc2ccccc2)nc1-c1ccc2c(c1)OCO2`: the “hERG current change (%, negative = inhibition) at 10uM” value was determined as -23%.

With `Cc1ccc(C(=O)COC(=O)c2cc(Cl)ccc2O)cc1[N+](=O)[O-]`, the “hERG current change (%, negative = inhibition) at 10uM” value stood at 10.4%.

As for `Cc1ccc(C(=O)N2CCN(c3cnn(C)c(=O)c3Cl)CC2)cc1`, the “hERG current change (%, negative = inhibition) at 10uM” value is listed as -31.1%.

With `CCOc1cc(N2CCOCC2)c(OCC)cc1NC(=O)C1=NN(c2cccc(C)c2)C(=O)CC1`, the “hERG current change (%, negative = inhibition) at 10uM” value is -3.8%.

On to `CCCn1nnc(NC(=O)c2ccc(-c3cc(Cl)ccc3Cl)o2)n1`, for which the “hERG current change (%, negative = inhibition) at 10uM” value is recorded as 6.96%.

On to `COC(=O)NNC(=O)c1ccc(Cl)cc1Cl`, for which the “hERG current change (%, negative = inhibition) at 10uM” value stood at 19.8%.

As for `O=C(NCC(=O)N(Cc1ccccc1)C(C(=O)NC1CCCC1)c1ccncc1)c1ccco1` (stereo not drawn), the “hERG current change (%, negative = inhibition) at 10uM” value is 5.71%.
